ALDH1A1 block = ALDH1A1 (human) enzyme inhibition. AID 1030. Potency, µM (highest dose often 75.3 µM), usual class: inhibitors. P00352. Purified ALDH1A1, NADH fluorescence, propionaldehyde substrate. 220,000 tested, 7.3% active
Target sequence (P00352 whole entry, looked up): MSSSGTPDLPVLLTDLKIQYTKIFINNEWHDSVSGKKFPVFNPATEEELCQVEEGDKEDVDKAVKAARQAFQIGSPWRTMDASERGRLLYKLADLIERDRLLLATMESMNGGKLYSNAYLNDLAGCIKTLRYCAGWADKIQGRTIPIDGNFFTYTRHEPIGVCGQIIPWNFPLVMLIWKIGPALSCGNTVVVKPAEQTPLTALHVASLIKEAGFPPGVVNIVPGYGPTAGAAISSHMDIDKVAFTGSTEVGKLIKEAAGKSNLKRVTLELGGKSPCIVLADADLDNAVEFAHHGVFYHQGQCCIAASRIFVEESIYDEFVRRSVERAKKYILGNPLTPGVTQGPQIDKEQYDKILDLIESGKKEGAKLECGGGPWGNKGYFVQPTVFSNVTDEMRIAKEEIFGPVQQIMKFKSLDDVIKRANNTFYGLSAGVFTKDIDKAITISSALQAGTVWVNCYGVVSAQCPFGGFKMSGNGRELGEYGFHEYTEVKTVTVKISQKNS
Lamin A splicing = LMNA splicing modulation | HeLa LMNA splicing GFP/RFP minigene ratio, 48 h | Potency, µM (doses to about 46.1 µM), actives largely listed as inhibitors | 200,000 tested, 0.01% active | AID 1487; active means well fitted inhibition curve with a large enough effect in the signal ratio, with a control signal flat, not every such curve was filed as active; inconclusive means small, poorly fitted or top-dose-only effect, or effect the other way, or a change in a side signal; the % refers to the signal ratio
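Read-out is the ratio of GFP to DsRed2 object intensity, acquired by 488 nm laser-scanning cytometry on HeLa lamin A-EGFP minigene reporter cells. Compound incubation 48 hrs at 37 °C in Opti-MEM with 2% FBS; DMSO 0.5% final.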
HPGD block = inhibitors of human 15-hydroxyprostaglandin dehydrogenase (HPGD); P15428; Potency, µM, usual class: inhibitors; 150,000 tested, 4.3% active; purified HPGD, NADH fluorescence kinetic, PGE2 substrate
Target sequence (P15428 whole entry, looked up): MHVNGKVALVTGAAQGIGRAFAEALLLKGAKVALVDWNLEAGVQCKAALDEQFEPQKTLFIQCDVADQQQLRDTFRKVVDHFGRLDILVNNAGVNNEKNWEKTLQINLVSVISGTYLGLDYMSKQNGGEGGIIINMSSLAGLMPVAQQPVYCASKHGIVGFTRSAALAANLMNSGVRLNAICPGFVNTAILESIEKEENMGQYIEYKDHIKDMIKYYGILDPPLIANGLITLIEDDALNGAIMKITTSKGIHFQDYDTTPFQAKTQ
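NADH formation kinetics: reaction with 30 uM PGE2 and 1 mM NAD+ (final), 20 nM enzyme, Tris-HCl pH 8 with Tween 20, after 15 min compound preincubation at room temperature. Fluorescence change, last versus first of five reads.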
PNC assembly inh = inhibitors of perinucleolar compartment assembly; 140,000 tested, 3.1% active; AID 2417; activity change (PNC), negative = inhibition, % at 10 µM; PC3M PTB-GFP, PNC prevalence imaging, 16 h; active compounds read low;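 active means readout at or below -70, meaning at least 70% loss of cells showing the perinucleolar compartment, a nuclear body marking cancer cells; inconclusive means readout between -30 and a set limit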
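Compounds are pinned in duplicate onto adhered PC3M cells stably expressing GFP-tagged PTB and incubated 16 h at 37 C. Cells are then fixed, nuclei stained with Hoechst, and PNC-positive cells counted.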
KinaseGlo FLuc = counter-screen: inhibitors of Kinase-Glo firefly luciferase; Potency, µM (doses to about 38.3 µM), most hits filed as inhibitors; Q27757; 200,000 tested, 0.28% active; Kinase-Glo luciferase, ATP luminescence, 8 min; active means well fitted inhibition curve with a large enough effect; inconclusive means small, poorly fitted or top-dose-only effect; further: nearly all actives have a fitted effect of over 60% in size
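Compounds were added to a substrate mix at pH 7.2 (50 mM imidazole, 10 uM ATP, within the enzyme's linear range), followed by Kinase-Glo detection reagent; luminescence was measured after 8 minutes at ambient temperature.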
IMPase cell inh = membrane-permeable compound that blocks inositol monophosphatase; P97697; CHO-M1 cells, IP1 accumulation, HTRF TR-FRET ratio; inhibition (IP1 accumulation), % at 46.1 µM; 120,000 tested, under 10 active; AID 901; active means well fitted curve in the direction sought with a large enough effect in the signal ratio, not every such curve was filed as active; inconclusive means small, poorly fitted or top-dose-only effect, or a change in a side signal; inactive means no such curve, though single readings can be large or run the other way; the % refers to the signal ratio;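 further: cells stimulated with carbachol in lithium chloride buffer; higher means more IMPase inhibition seen as more IP1 and lower FRET ratio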
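In this qHTS, compounds (final up to 46 uM) act on CHO-M1 cells that are then activated through the M1 receptor with carbachol, in pH 7.4 buffer containing 50 mM LiCl, for 30 min. IP1 accumulation is quantified by the IP-One immunoassay.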
A number is an active result; i = inactive; ? = inconclusive; nt = no result shown; ! = not confirmed by another sample; [ ] = dose if it differs, or a comment. This is a sample that favours compounds with a hit; in the whole collection about 10% have one here. Unless noted, the call rests on the fitted dose curve; in most records, active means well fitted inhibition curve with a large enough effect (not every such curve was filed as active); inconclusive means small, poorly fitted or top-dose-only effect, or another doubt; inactive means no such curve, though single readings can be large or run the other way.

SMILES	ALDH1A1 block	Lamin A splicing	HPGD block	PNC assembly inh	KinaseGlo FLuc	IMPase cell inh
CCN(CC)c1ccc(/C=C2/C(=O)NC(=O)N(CC3CCCO3)C2=O)cc1 (stereo not drawn)	0.63µM	i	35µM	i	i	i
COc1ccc(/C=C2\C(=O)NC(=O)N(CCC3=CCCCC3)C2=O)c(OC)c1	0.32µM	i	20µM	i	i	i
C=CC(=C)C	i	nt	i	nt	nt	nt
COc1cc(O)c(C(=O)c2ccccc2)cc1S(=O)(=O)O	12.6µM	?	i	nt	i	nt
CCc1ccc(N2NC(=O)/C(=C/C=C/c3ccco3)C2=O)cc1	3.2µM	i	i	i	i	i
CN(C)/C=c1\sc2c(C#N)cc(C(=O)c3ccc(Br)cc3)n2c1=O	2µM	i	i	i	i	i
N#Cc1c(/N=C/C2C(=O)NC(=S)NC2=O)sc2c1CCCC2	22.4µM	nt	nt	nt	i	nt
O=P(O)(O)c1ccccc1 (tested in a mixture with another compound)	i[13.5 µM]	nt	i	nt	i[7.66 µM]	nt
CN1C(=O)C(Cc2cccc3ccccc23)C(=O)N(C)C1=O	?	i	i	i	i	i
O=C(NC1(C(F)(F)F)Oc2ccccc2O1)N1CCC2(CC1)OCCO2	?	?	?	-119	i	i
FC(F)(F)c1ccccc1CN1CCN(Cc2ccccc2)CC1	20µM	i	i	i	i	i
Clc1ccc(OCC#CCN2CCCC2)cc1	?	i	nt	nt	i	nt
Ic1ccccc1CN[C@@H]1C2CCN(CC2)[C@H]1C(c1ccccc1)c1ccccc1	nt	nt	nt	nt	nt	i
O=S(=O)(Nc1nccs1)c1ccc([As](=O)(O)O)cc1	i[13.5 µM]	nt	i	nt	i[7.66 µM]	nt
C/C(CC(c1ccccc1)c1c(O)c2ccccc2oc1=O)=N\NC(N)=S (stereo not drawn)	?	?	?	i	i	nt
CN[C@H]1C[C@H]2O[C@@](C)([C@H]1OC)n1c3ccccc3c3c4c(c5c6ccccc6n2c5c31)C(=O)NC4	i	?	?	-114.6	i	nt
O=C(Cc1ccccc1)N1CCN(Cc2c[nH]c3ccccc23)CC1	25µM	?	i	i	i	i
CCN1C(=O)NC(=O)/C(=C\c2ccc(N3CCOCC3)cc2OC)C1=O	?	i	?	i	i	i
COc1cc(CC2C(=O)N(C)C(=O)N(C)C2=O)ccc1OCc1ccccc1	?	i	i	?	i	i
c1ccc2c(c1)CC1CNCc3cccc(c31)S2 (stereo not drawn)	i	i	i	-117	i	nt
COc1ccc(CCNCc2ccncc2)cc1OC	13µM	i	i	i	i	i
O=C(O)c1cccc2c1NC(c1cccc([N+](=O)[O-])c1)C1CC(Sc3ccccc3[N+](=O)[O-])C(Cl)C21 (stereo not drawn)	3.5µM	i	nt	nt	i	nt
CCCCn1c(=O)c(C=Nc2ccc(Cl)cc2)c(O)n(Cc2ccco2)c1=O	?	i	?	?	i	nt
O=C1NC(=O)N(CCC2=CCCCC2)C(=O)/C1=C/c1ccc(O)cc1	0.79µM	i	11µM	i	i	i
CN(C)c1ccc(N=Nc2ccccc2)cc1	?	nt	i	nt	nt	nt
SMILES	ALDH1A1 block	Lamin A splicing	HPGD block	PNC assembly inh	KinaseGlo FLuc	IMPase cell inh
C=CCc1cc(C=C2C(=O)NC(=O)NC2=O)cc(OC)c1OCc1ccc(C(=O)O)cc1	11µM	nt	nt	nt	i	nt
CC(=O)[O-].CC(=O)[O-].CC(=O)[O-].[Cr+3]	i	nt	i	nt	nt	nt
CC(C)=C[C@H]1[C@@H](C(=O)OCc2cc3c(cc2Cl)OCO3)C1(C)C	i[13.5 µM]	nt	i	nt	i[7.66 µM]	nt
COC(=O)[C@H]1C(=O)[C@H](C(=O)OC)[C@@H]2CC[C@H]1N2C	i[13.5 µM]	nt	i	nt	i[7.66 µM]	nt
c1ccc2c([C@@H]3CCN(CCN4CCOCC4)C3)c[nH]c2c1	i[13.5 µM]	nt	i	nt	i[7.66 µM]	nt
Cc1cc(OCCCC(=O)NCc2cccs2)ccc1Cl	i	?	i	?	i	nt
O=C(O)Cn1cc(C(=O)c2ccccc2)c2ccccc21	i	i	i	i	i	i
CCn1c(=O)oc2cc(NC(=O)CCl)ccc21	1.6µM	?	nt	nt	i	nt
Nc1nc2c(ncn2[C@@H]2O[C@H](CO)[C@@H](O)[C@@H]2O)c(=[SH+])[nH]1.O=[N+]([O-])c1ccc(O)[c]([Hg])c1	0.05µM	nt	0.025µM	nt	2.8µM	nt
C/C=C(\C)C(=O)O[C@@H]1C(C)=C2[C@H]([C@@H]1OC(=O)CCCCCCC)[C@@](C)(OC(C)=O)C[C@@H](OC(=O)CCC)[C@@]1(O)[C@H]2OC(=O)[C@]1(C)O	nt	nt	nt	nt	nt	i
COc1ccc(C(=O)C(Cc2ccccc2)N(C)C)cc1 (stereo not drawn)	28.2µM	i	i	?	i	i
COc1ccc(C(C)=O)cc1COC(=O)c1ccc2ccccc2n1	14µM	i	nt	nt	i	nt
CN(C(=O)Oc1ccc([N+](=O)[O-])cc1)c1ccccc1	?	i	i	?	i	nt
O=c1[nH]c(=O)n(Cc2ccco2)c(O)c1C=NCc1ccco1	10µM	?	28µM	i	i	i
C=C1C([C@@]2(C)C(OC(C)=O)CC(=O)O[C@@](C)(COC(C)=O)C2CC(=O)OC)C(OC=O)C(OC(=O)C(OC(C)=O)C(C)CC)[C@]2(C)C(c3ccoc3)CC(=O)C12O (stereo partly drawn)	i	nt	i	nt	i	nt
CC1=CC(=O)NP(=O)(Oc2ccc3ccccc3c2)N1 (stereo not drawn)	?	i	35µM	i	i	i
COc1ccc(C(=O)O[C@H]2CC[C@@]3(C)[C@H]4CC[C@H]5[C@]3(C[C@]3(O)[C@H]6CN7C[C@H](C)CC[C@H]7[C@](C)(O)[C@]6(O)[C@H](O)C[C@]53O)O[C@]24O)cc1OC	i[13.5 µM]	nt	i	nt	i[7.66 µM]	nt
Cc1c(N=Cc2c(O)n(Cc3ccccc3)c(=O)[nH]c2=O)c(=O)n(-c2ccccc2)n1C	i	i	?	i	i	nt
O=C1OC(c2cc(I)c(O)c(I)c2)(c2cc(I)c(O)c(I)c2)c2ccccc21	i	nt	11µM	nt	i	nt
CCN(N=O)C(N)=O	i	nt	i	nt	nt	nt
C=C(C)[C@H]1Cc2c(ccc3c2O[C@H]2COc4cc(OC)c(OC)cc4[C@@H]2C3=O)O1	nt	nt	nt	nt	nt	i
O=C1CCC[C@H]2[C@H]3CCCN4CCCC(=CN12)[C@@H]34	i	nt	i	nt	i	nt
N#CC(c1ccc(Cl)cc1)N1CCOCC1 (stereo not drawn)	i	nt	nt	nt	i	nt
c1cncc(CNc2cc(-c3ccc4c(c3)OCO4)ncn2)c1	?	i	?	nt	i	nt
C=CCOCC1CO1 (stereo not drawn)	?	nt	i	nt	nt	nt
COC(=O)Nc1cccc(OC(=O)Nc2cccc(C)c2)c1	?	nt	i	nt	nt	nt
CC(=O)C1C(=O)NC23CCCCC2C1c1ccccc1O3 (stereo not drawn)	i	i	i	i	i	i
CC1(C)Cc2c(sc3c2C(=O)NC(c2cccnc2)N3)CO1 (stereo not drawn)	?	i	?	-101.5	i	i
N#CC(c1ccc(Cl)nn1)c1c(F)cccc1Cl (stereo not drawn)	14µM	nt	nt	nt	i	nt
CN1CCN(Cc2nnc3n2-c2ccc(Cl)cc2C(c2ccccc2)=NC3)CC1	i	i	i	i	i	nt

Compound activity: PubChem BioAssay, National Center for Advancing Translational Sciences (NCATS)
